The list is a sample of the results.
SF1 inhibitor: SF-1 (human) inhibition; CHO-K1 Gal4-SF-1 LBD luciferase reporter; inhibition, % at 10 µM; 65,000 compounds, 0.55% hits; AID 525;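 active means inhibition above the mean inhibition of all tested compounds plus 3 SD, cut at about 48% in these data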;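 further: 0% = SF-1 transfected cells with DMSO and 100% = mock-transfected cells lacking SF-1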
Numbers without * were called inactive.

SMILES | SF1 inhibitor
Fc1cc(F)c2nc(N3CCCCC3)sc2c1 | -65
Cc1ccc(C2=Nc3ccccc3NC(C)(c3ccc(C)o3)C2)o1 (stereo not drawn) | -106
CC1(c2ccccc2)NC(=O)N(CCN2C(=O)c3ccccc3C2=O)C1=O (stereo not drawn) | -3
C/[N+]([O-])=C1\Cc2ccccc2C1=O | -13
Clc1ccc(C2=Nn3c(nnc3-c3cccnc3)SC2)s1 | 6
O=C(CN(C1CCCCC1)S(=O)(=O)c1ccc(Cl)cc1)NCCCO | -2
CC(=O)c1cccc(NC(=O)N2CCCC2C(=O)Nc2c(C)cccc2C)c1 (stereo not drawn) | 23
Cc1c(NC(=O)CCCCCN2C(=O)C3C4C=CC(C4)C3C2=O)c(=O)n(-c2ccccc2)n1C (stereo not drawn) | -11
COc1ccc(-c2onc(C)c2-c2ccc(C(=O)OC(C)C)o2)c(O)c1 | -7

Screening data (PubChem)
